A selection: hits, their analogues and other compounds. The true share with any hit is near 21%.
DRD3 antagonist = blocks the human D3 dopamine receptor; D3R cells, DiscoveRx beta-arrestin luminescence, antagonist mode; stronger effect = lower value; AID 652054; max response, negative = inhibition, %; 2.5% of 360,000 active; in the data active means max response below about -50%; inconclusive means no clear call, values can overlap the other calls; further: on the % scale 0 is the no-effect control and ±100 the full control effect
Target sequence (P35462 whole entry, looked up): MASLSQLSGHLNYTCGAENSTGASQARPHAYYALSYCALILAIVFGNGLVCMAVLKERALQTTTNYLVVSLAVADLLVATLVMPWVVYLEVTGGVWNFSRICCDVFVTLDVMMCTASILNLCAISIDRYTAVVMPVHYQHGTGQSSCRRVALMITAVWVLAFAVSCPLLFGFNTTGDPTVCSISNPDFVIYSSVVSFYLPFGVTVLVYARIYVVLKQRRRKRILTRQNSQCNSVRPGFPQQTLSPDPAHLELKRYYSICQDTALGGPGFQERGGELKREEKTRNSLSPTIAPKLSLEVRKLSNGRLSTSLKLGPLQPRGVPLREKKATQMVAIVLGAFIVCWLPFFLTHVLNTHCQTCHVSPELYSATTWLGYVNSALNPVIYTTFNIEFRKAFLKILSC
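Cells plated overnight at 1500 cells/well, then exposed to library compounds with dopamine controls for 90 minutes at 37 degrees C. DiscoveRx reagent added for 30–60 minutes at room temperature; luminescence read, quantitative HTS format.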
IL1B secr inh = inhibitors of inflammasome signaling (IL-1 beta secretion). THP-1 LPS/ATP IL-1B secretion, AlphaLISA, 16 h; stronger effect = lower value. 4.7% of 360,000 active. activity change, % at 57.5 µM. AID 743279; in the data active means activity change below about -50%; inconclusive means mostly about -30% to -49%; further: on the % scale 0 is the no-effect control and ±100 the full control effect
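THP-1 cells pretreated 1 hr with compounds (up to 57.5 uM final), then stimulated with LPS (250 ng/mL final) plus ATP (1.25 mM final); secreted IL-1B measured by AlphaLISA after 16 hr, decreased signal indicating inhibition.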
D3 ag = D3 dopamine receptor (human) agonism; max activation, %; P35462; D3R DiscoveRx beta-arrestin cells, luminescence, 90 min; 0.58% of 410,000 active; in the data active means max activation above about 30%; further: 0% is about no effect
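Cells at 1500/well, incubated overnight, then treated with pinned compounds (dopamine as control) for 90 min at 37 degrees C. DiscoveRx reagent added for 30 - 60 minutes at room temperature; luminescence read.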
TDP1 cell noCPT = qHTS for Inhibitors of human tyrosyl-DNA phosphodiesterase 1 (TDP1): qHTS in cells in absence of CPT; DT40 Tdp1-/- hTDP1 cells, no CPT, ATP luminescence, 48 h; Potency, µM (highest dose often 46.2 µM), inactives show at the top dose activity change, negative = growth inhibition, actives largely listed as inhibitors; 15% of 420,000 active; further: potency means the concentration at half of the fitted maximal effect; on the % scale 0 is the no-effect control and ±100 the full control effect; nearly all actives have a fitted effect of over 55% in size
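Luminescent ATP content (CellTiter-Glo) served as the growth readout. Knockout chicken DT40 cells expressing human TDP1 were exposed to compounds without camptothecin for a minimum 48 hr at 37 °C.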
TDP1 cell CPT = growth inhibition of DT40 Tdp1-/-;hTDP1 cells with camptothecin (screen for TDP1 inhibitors); AID 686979; Potency, µM (highest dose often 46.2 µM), for inactives: at the top dose activity change, negative = growth inhibition, actives largely listed as inhibitors; 12% of 420,000 active; chicken DT40 Tdp1-/-;hTDP1 cells + 20 nM CPT, ATP luminescence, 48 h; further: potency means the concentration at half of the fitted maximal effect; on the % scale 0 is the no-effect control and ±100 the full control effect; nearly all actives have a fitted effect of over 55% in size
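Chicken DT40 Tdp1-/- cells complemented with human TDP1, 400 cells/well, exposed to compounds plus 20 nM camptothecin for at least 48 h at 37 C; viability read as ATP content by CellTiter-Glo luminescence.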
ClpP mod = qHTS Assay for Activators of ClpP; ATP-dependent Clp protease proteolytic subunit (Bacillus subtilis (strain 168)), P80244; purified B. subtilis ClpP, FRET peptide cleavage, 20 min; Potency, µM (titrated, usually from 57.5 µM), for the others: at the top dose activity change, negative = active; 1.9% of 340,000 active; AID 651965, 2013; active means well fitted falling curve with a large enough effect; inconclusive means small, poorly fitted or top-dose-only effect; inactive means no such curve, though single readings can be large or run the other way; further: potency means the concentration at half of the fitted maximal effect; the source files actives as falling curves though it sought activators and does not explain the sign; nearly all actives have a fitted effect of over 65% in size
Target sequence (P80244 whole entry, looked up): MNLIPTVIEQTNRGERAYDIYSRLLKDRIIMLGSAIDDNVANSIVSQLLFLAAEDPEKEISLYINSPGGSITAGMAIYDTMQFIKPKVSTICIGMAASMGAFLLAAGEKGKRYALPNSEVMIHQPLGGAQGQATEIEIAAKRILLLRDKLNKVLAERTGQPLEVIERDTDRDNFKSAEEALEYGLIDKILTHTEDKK
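FRET quenching reversal measured ClpP activation: 10 microg/mL B. subtilis ClpP at pH 8 with the FRET-FV decapeptide, read at 430 nm after 320 nm excitation. The 20-min minus 0-min signal was scaled between DMSO/no-enzyme wells and ADEP (5.8 microM final).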
An asterisk follows results filed as active; ? = inconclusive; . = not tested or not shown; ! = not active in a repeat; [ ] = dose if it differs, or a comment. Unless noted, the call rests on the fitted dose curve; in most records, active means well fitted inhibition curve with a large enough effect; inconclusive means small, poorly fitted or top-dose-only effect; inactive means flat fitted curve, though single readings scatter.

SMILES	DRD3 antagonist	IL1B secr inh	D3 ag	TDP1 cell noCPT	TDP1 cell CPT	ClpP mod
CN1CCC(NC(=O)c2cc(-c3cccc(Br)c3)nc3ccccc23)CC1	-28.1	-79.1*	0.0	?	?	-5.2%
COc1ccc(S(=O)(=O)N2CCN(c3nc(-c4cccs4)nc4ccccc34)CC2)cc1	.	.	.	?	?	28.2µM*!
CC(C)(Oc1ccc(Cl)cc1)C(=O)NC1CCN(Cc2ccccc2)CC1	-82.3*	?	-27.7	18.4µM*	?	.
CCC(=O)N1c2ccc(S(=O)(=O)CCC(=O)NCc3cccc(OC)c3)cc2CC1C (configuration not stated)	.	.	1.1	-21.8%	-8.5%	2.4%
Cc1ccc(NC(=O)Cn2c(-c3nonc3N)nc3ccccc32)c(Br)c1	.	.	3.8	?	-0.7%	-0.7%
CSCC[C@H](N)C(=O)NC[C@H]1CC[C@H](C(=O)N[C@@H](Cc2ccccc2)C(=O)O)CC1	-9.6	-14.8	-4.1	11.8%	1.7%	0.7%
COc1ccc(S(=O)(=O)N2CCOCC2)cc1NC(=O)COC(=O)C1CCC1	-6.8	3.1	3.5	-12.9%	-17.7%	35.5µM*
CCn1c(SCC(=O)c2c[nH]c3ccccc23)nc2cc(S(=O)(=O)N3CCOCC3)ccc21	-0.1	-5.8	4.2	20.6µM*	14.6µM*	28.2µM*
Clc1ccc(-c2noc3ncnc(NCCCN4CCN(c5ccccc5)CC4)c23)cc1	.	.	-8.4	?	?	-0.7%
Cc1cccn2c(=O)c(/C=C(\C#N)C(N)=O)c(N3CCN(Cc4ccc5c(c4)OCO5)CC3)nc12	0.0	-51.4*	-5.2	?	?	-28.1%
O=C(NCCN1C(=O)S/C(=C\c2cccnc2)C1=O)C1=NN(c2ccccc2)C(=O)CC1	-19.4	0.0	-6.5	23.1µM*	?	.
O=C(c1cccc(F)c1)N1CCN(C(=O)C(c2ccccc2)c2ccccc2)CC1	1.7	11.5	5.3	?	-7.1%	-1.0%
CCN(CC)S(=O)(=O)c1ccc(-c2nnc(SCC(=O)N3c4ccccc4CC3C)o2)cc1 (configuration not stated)	11.1	6.3	24.6	20.6µM*	20.6µM*	?
Cc1cc(C)n(-c2nc(NCCC(C)C)c3c4c(sc3n2)COC(C)(C)C4)n1	-11.7	-1.7	-15.8	16.4µM*	9.2µM*	-6.4%
CCN1CCN(c2cc(C)c3cc(NC(=O)c4cncc(Br)c4)ccc3n2)CC1	-69.4*	-53.7*	-11.4	?	?	20µM*
C/C(=N\NC(=O)CC1N=C(Cc2ccccc2)NNC1=O)c1ccc(Br)cc1 (configuration not stated)	0.0	7.8	1.7	?	?	0.4%
C=CCSC1=N/C(=C\c2cccnc2)C(=O)N1c1ccc(OC)cc1	-3.2	11.6	1.1	?	-6.3%	0.7%
Cc1cccc(C2Nc3ccccc3C(=O)N2NC(=O)c2ccc([N+](=O)[O-])cc2)n1 (configuration not stated)	-2.7	-11.9	1.5	-5.7%	-3.8%	-1.8%
COc1nccnc1NS(=O)(=O)c1ccc(NC(=S)NC(=O)c2ccc(F)cc2)cc1	-64.7*	8.4	-7.2	-18.5%	-17.5%	1.1%
O=C(N/N=C/c1cc(Cl)ccc1O)c1ccc(Br)cc1	-21.0	47.1	-5.0	5.8µM*	5.17µM*	2.2%
O=C(OCc1ccc([N+](=O)[O-])cc1)c1cc(S(=O)(=O)N2CCCCC2)ccc1N1CCOCC1	9.7	-14.6	0.5	7.31µM*	14.6µM*	1.7%
COc1c(O)cc2c(c1O)[C@@H]1O[C@H](CO)[C@@H](O)[C@H](O)[C@H]1OC2=O	8.9	3.0	0.8	2.0%	2.3%	0.4%
Nn1c(SC/C=C/c2ccccc2)nnc1-c1ccco1	-16.4	-13.0	-6.8	-28.0%	-7.6%	-0.9%
COc1cccc(CN2CCN(S(=O)(=O)c3ccc(Cl)s3)CC2)c1	-19.4	-50.6*	-1.8	-4.0%	3.1%	0.3%
COC(=O)c1ccc(N2CC3CNC(=O)C2(C(=O)OC)N3C)cc1 (configuration not stated)	6.0	16.7	-2.5	-2.3%	15.1%	-4.6%
SMILES	DRD3 antagonist	IL1B secr inh	D3 ag	TDP1 cell noCPT	TDP1 cell CPT	ClpP mod
Cc1cccc(NC(=O)c2ncn3c2C(=O)N(C)CC3)c1	-2.9	-21.1	-3.8	?	-11.0%	0.6%
Cc1cc(C)cc(-n2ncc3c2CCCC3NC(=O)c2ccccc2N2CCOCC2)c1 (configuration not stated)	-7.9	-18.9	-8.0	16.4µM*	?	-3.3%
CC(C)Cc1ccc(CC(=O)O)cc1	.	.	5.1	8.3%	3.2%	.
Cc1ccc(C(=O)O)cc1NCc1ccncc1	-0.7	-10.0	-5.1	7.1%	7.3%	-0.2%
Cc1ccc(CN2C(=O)C(CC(C)C)Nc3ncnc(N4CCN(c5ccccc5)CC4)c32)cc1 (configuration not stated)	-54.6*!	?	-13.5	20.6µM*	14.6µM*	-0.6%
COc1ccc(-c2nc(-n3c(C)c(C(C)=O)c(C(C)=O)c3C)sc2C)cc1	28.6	-13.4	6.3	23.1µM*	20.6µM*	1.4%
Cc1nc2ccccc2c(=O)n1NC(=O)c1ccc([N+](=O)[O-])cc1	-1.8	0.1	-5.9	-11.4%	-13.1%	.
N#Cc1c(N)nc2c(c1-c1ccco1)CCCCC2	-10.7	29.1	-12.7	-6.8%	-11.7%	-20.2%
CC(C)c1c(C(=O)NCc2cccnc2)cnn1-c1nccc(-c2cccs2)n1	.	.	.	?	24.1%[9.04 µM]	.
COCCCNC(=O)Cn1ccc(N)nc1=O	13.7	-0.1	37.7*	-22.7%	-12.1%	1.0%
CCCCCCn1c(CN2CCN(C(=O)OCC)CC2)nc2c1c(=O)n(C)c(=O)n2C	-13.6	15.6	-12.4	?	20.6µM*	-0.2%
COc1ccccc1C(C)NC(=O)Cc1ccc(S(=O)(=O)N2CCOCC2)s1 (configuration not stated)	10.0	10.6	-1.2	?	-11.5%	-1.1%

Compound activity from PubChem BioAssay.
